# Laboratory results as given in article PMC9911399, “Two distinct binding modes provide the RNA-binding protein RbFox with extraordinary sequence specificity”.
# Where a chain is given by its changes, count along the chain named. Over roughly 16,000 sequences, “ka relative to ugcaugu” has its median near 0.0091; the highest 2% begin near 0.032. Only a selection was taken, and the highest values are over-represented in it overall.
# T1: RBFOX1 RRM (Homo sapiens, UniProt Q9NWB1 109-208)
# T1 sequence: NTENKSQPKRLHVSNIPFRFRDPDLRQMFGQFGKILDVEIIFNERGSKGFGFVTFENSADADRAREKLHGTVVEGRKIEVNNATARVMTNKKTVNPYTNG
# B1: AAAUAAA (DNA:RNA)
# RNA: GGGAGACCGGAAUUCAGAUUGUCCAAAUAAAUUAAAUCCCGUCGUAGCCACCA
# DNA 1: CAATCTGAATTCCGGTCTCCC
# DNA 2: TGGTGGCTACGACGGGATT
# B2: AAAGAGU (DNA:RNA)
# RNA: B1 RNA with U28G, A30G, A31U
# DNA 1: CAATCTGAATTCCGGTCTCCC
# DNA 2: TGGTGGCTACGACGGGATT
# B3: AGUGGCG (DNA:RNA)
# RNA: B1 RNA with A26G, A27U, U28G, A29G, A30C, A31G
# DNA 1: CAATCTGAATTCCGGTCTCCC
# DNA 2: TGGTGGCTACGACGGGATT
# B4: CUCUGUC (DNA:RNA)
# RNA: B1 RNA with A25C, A26U, A27C, A29G, A30U, A31C
# DNA 1: CAATCTGAATTCCGGTCTCCC
# DNA 2: TGGTGGCTACGACGGGATT
# B5: GUGCGCC (DNA:RNA)
# RNA: GGGAGACCGGAAUUCAGAUUGUCCGUGCGCCUUAAAUCCCGUCGUAGCCACCA
# DNA 1: CAATCTGAATTCCGGTCTCCC
# DNA 2: TGGTGGCTACGACGGGATT
# B6: CUUACGG (DNA:RNA)
# RNA: B5 RNA with G25C, G27U, C28A, G29C, C30G, C31G
# DNA 1: CAATCTGAATTCCGGTCTCCC
# DNA 2: TGGTGGCTACGACGGGATT
# B7: CUGGGGU (DNA:RNA)
# RNA: B5 RNA with G25C, C28G, C30G, C31U
# DNA 1: CAATCTGAATTCCGGTCTCCC
# DNA 2: TGGTGGCTACGACGGGATT
# B8: UGGGGUU (DNA:RNA)
# RNA: B5 RNA with G25U, U26G, C28G, C30U, C31U
# DNA 1: CAATCTGAATTCCGGTCTCCC
# DNA 2: TGGTGGCTACGACGGGATT
# B9: UGGUUGG (DNA:RNA)
# RNA: B1 RNA with A25U, A26G, A27G, A29U, A30G, A31G
# DNA 1: CAATCTGAATTCCGGTCTCCC
# DNA 2: TGGTGGCTACGACGGGATT
# B10: CGGUUGC (DNA:RNA)
# RNA: B5 RNA with G25C, U26G, C28U, G29U, C30G
# DNA 1: CAATCTGAATTCCGGTCTCCC
# DNA 2: TGGTGGCTACGACGGGATT
# B11: UGGUUGC (DNA:RNA)
# RNA: B5 RNA with G25U, U26G, C28U, G29U, C30G
# DNA 1: CAATCTGAATTCCGGTCTCCC
# DNA 2: TGGTGGCTACGACGGGATT
# B12: UGGGGGU (DNA:RNA)
# RNA: B5 RNA with G25U, U26G, C28G, C30G, C31U
# DNA 1: CAATCTGAATTCCGGTCTCCC
# DNA 2: TGGTGGCTACGACGGGATT
# B13: UCAAACU (DNA:RNA)
# RNA: B1 RNA with A25U, A26C, U28A, A30C, A31U
# DNA 1: CAATCTGAATTCCGGTCTCCC
# DNA 2: TGGTGGCTACGACGGGATT
# B14: AUUAGUA (DNA:RNA)
# RNA: B1 RNA with A26U, A27U, U28A, A29G, A30U
# DNA 1: CAATCTGAATTCCGGTCTCCC
# DNA 2: TGGTGGCTACGACGGGATT
# B15: CGGAAGU (DNA:RNA)
# RNA: B1 RNA with A25C, A26G, A27G, U28A, A30G, A31U
# DNA 1: CAATCTGAATTCCGGTCTCCC
# DNA 2: TGGTGGCTACGACGGGATT
# B16: UCUUCCA (DNA:RNA)
# RNA: B1 RNA with A25U, A26C, A27U, A29C, A30C
# DNA 1: CAATCTGAATTCCGGTCTCCC
# DNA 2: TGGTGGCTACGACGGGATT
# B17: CGCCUUG (DNA:RNA)
# RNA: B5 RNA with G25C, U26G, G27C, G29U, C30U, C31G
# DNA 1: CAATCTGAATTCCGGTCTCCC
# DNA 2: TGGTGGCTACGACGGGATT
# B18: CGCCUGC (DNA:RNA)
# RNA: B5 RNA with G25C, U26G, G27C, G29U, C30G
# DNA 1: CAATCTGAATTCCGGTCTCCC
# DNA 2: TGGTGGCTACGACGGGATT
# B19: GCCUUGC (DNA:RNA)
# RNA: B5 RNA with U26C, G27C, C28U, G29U, C30G
# DNA 1: CAATCTGAATTCCGGTCTCCC
# DNA 2: TGGTGGCTACGACGGGATT
# B20: GCCUGUC (DNA:RNA)
# RNA: B5 RNA with U26C, G27C, C28U, C30U
# DNA 1: CAATCTGAATTCCGGTCTCCC
# DNA 2: TGGTGGCTACGACGGGATT
# B21: GCCCUGC (DNA:RNA)
# RNA: B5 RNA with U26C, G27C, G29U, C30G
# DNA 1: CAATCTGAATTCCGGTCTCCC
# DNA 2: TGGTGGCTACGACGGGATT
# B22: GCUGCUU (DNA:RNA)
# RNA: B5 RNA with U26C, G27U, C28G, G29C, C30U, C31U
# DNA 1: CAATCTGAATTCCGGTCTCCC
# DNA 2: TGGTGGCTACGACGGGATT
# B23: CCGCCUG (DNA:RNA)
# RNA: B5 RNA with G25C, U26C, G29C, C30U, C31G
# DNA 1: CAATCTGAATTCCGGTCTCCC
# DNA 2: TGGTGGCTACGACGGGATT
# B24: GCCCGCU (DNA:RNA)
# RNA: B5 RNA with U26C, G27C, C31U
# DNA 1: CAATCTGAATTCCGGTCTCCC
# DNA 2: TGGTGGCTACGACGGGATT
# B25: GCCUGCU (DNA:RNA)
# RNA: B5 RNA with U26C, G27C, C28U, C31U
# DNA 1: CAATCTGAATTCCGGTCTCCC
# DNA 2: TGGTGGCTACGACGGGATT
# B26: GCUUGCC (DNA:RNA)
# RNA: B5 RNA with U26C, G27U, C28U
# DNA 1: CAATCTGAATTCCGGTCTCCC
# DNA 2: TGGTGGCTACGACGGGATT
# B27: GCCUGUG (DNA:RNA)
# RNA: B5 RNA with U26C, G27C, C28U, C30U, C31G
# DNA 1: CAATCTGAATTCCGGTCTCCC
# DNA 2: TGGTGGCTACGACGGGATT
# B28: GCCCCUG (DNA:RNA)
# RNA: B5 RNA with U26C, G27C, G29C, C30U, C31G
# DNA 1: CAATCTGAATTCCGGTCTCCC
# DNA 2: TGGTGGCTACGACGGGATT
# Biological target: T1, RBFOX1 RRM
# Test: EMSA; HiTS-Eq, 1 nM pool, 10 min; buffer printed only for the single-RNA assays: 10 mM Tris pH 7.5, 150 mM NaCl, 3.4 mM EDTA, 0.001% NP-40, 30 C
# Conditions: tags: His6 N-terminal (pET28a); label: 5' 32P
# Summary of the method: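 These values rest on relative association constants, computed from read-count changes of each RNA species versus the control reaction and normalised to the cognate motif. Reads came from free RNA recovered by 8% native PAGE after purified RbFox RRM (wild type or mutant) at increasing concentrations was equilibrated for 10 min in 50 µL with 1 nM of a 5′-radiolabelled pool with 7 randomized nucleotides and DNA-annealed flanks.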
row,Binder,binding signal
1,B1,0.000652 KA relative to UGCAUGU
2,B2,0.00527 KA relative to UGCAUGU
3,B3,0.0184 KA relative to UGCAUGU
4,B4,0.00978 KA relative to UGCAUGU
5,B5,0.0184 KA relative to UGCAUGU
6,B6,0.00764 KA relative to UGCAUGU
7,B7,0.018 KA relative to UGCAUGU
8,B8,0.036 KA relative to UGCAUGU
9,B9,0.0294 KA relative to UGCAUGU
10,B10,0.0256 KA relative to UGCAUGU
11,B11,0.0455 KA relative to UGCAUGU
12,B12,0.0229 KA relative to UGCAUGU
13,B13,0.00177 KA relative to UGCAUGU
14,B14,0.00672 KA relative to UGCAUGU
15,B15,0.0236 KA relative to UGCAUGU
16,B16,0.00385 KA relative to UGCAUGU
17,B17,0.0242 KA relative to UGCAUGU
18,B18,0.0343 KA relative to UGCAUGU
19,B19,0.0319 KA relative to UGCAUGU
20,B20,0.0275 KA relative to UGCAUGU
21,B21,0.0133 KA relative to UGCAUGU
22,B22,0.0216 KA relative to UGCAUGU
23,B23,0.0178 KA relative to UGCAUGU
24,B24,0.0168 KA relative to UGCAUGU
25,B25,0.0359 KA relative to UGCAUGU
26,B26,0.0307 KA relative to UGCAUGU
27,B27,0.034 KA relative to UGCAUGU
28,B28,0.016 KA relative to UGCAUGU
